A selection: hits, their analogues and other compounds. The true share with any hit is near 1.4%.
MenB inh: inhibitors of Mycobacterium tuberculosis MenB enzyme. P9WNP5. MenB enzyme assay, absorbance read-out. inhibition, % (test concentration not listed). 0.43% of 100,000 active. AID 540299; in the data active = inhibition above about 21%, passing the limit was not always enough
Mtb MbtI inh: blocks the Mycobacterium tuberculosis siderophore enzyme MbtI; P9WFX0; purified MbtI enzyme, fluorescence intensity read-out; inhibition, % (no concentration beside the values); 0.89% of 100,000 active; AID 493033; in the data active = inhibition mostly above about 56%, no sharp cut-off; inactive = mostly below about 77%
Target sequence (P9WFX0 whole entry, looked up): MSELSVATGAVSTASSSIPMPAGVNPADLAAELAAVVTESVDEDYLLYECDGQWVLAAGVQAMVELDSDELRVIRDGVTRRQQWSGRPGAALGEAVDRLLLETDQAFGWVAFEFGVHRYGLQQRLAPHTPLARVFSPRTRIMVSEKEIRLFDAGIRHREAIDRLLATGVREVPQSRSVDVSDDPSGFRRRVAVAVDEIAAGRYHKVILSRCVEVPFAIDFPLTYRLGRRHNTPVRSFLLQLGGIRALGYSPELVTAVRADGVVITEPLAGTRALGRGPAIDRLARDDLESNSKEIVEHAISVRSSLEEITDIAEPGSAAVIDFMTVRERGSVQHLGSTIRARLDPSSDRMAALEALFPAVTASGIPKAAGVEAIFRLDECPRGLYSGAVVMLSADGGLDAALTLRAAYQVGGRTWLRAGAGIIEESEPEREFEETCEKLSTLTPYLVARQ
PV pol inh: poliovirus RNA polymerase inhibition; AID 588519; % elongation, % (compound at 16.7 µg/mL); P03300; 0.66% of 150,000 active; poliovirus polymerase elongation, fluorescence polarization; hits give low values; in the data active = % elongation below about 90%
An asterisk follows results filed as active; nt = not tested or not shown; ! = not active in a repeat.

SMILES | MenB inh | Mtb MbtI inh | PV pol inh
CS(=O)(=O)Nc1ncnc2sccc12 | -28 | -6 | 114
CCOC=C1C(=O)c2ccccc2C1=O | -43 | 4 | 91
CN/C=C/C(=O)C(F)(F)F | 6 | 21 | 106
CN(CCC#N)c1ccc(/C=C2\CC/C(=C\c3ccc(N(C)CCC#N)cc3)C2=O)cc1 | -46 | -4 | 50
CCN1CCN(C(=S)Nc2ccccc2)CC1 | 21 | 8 | 100
Cc1cc(=S)[nH]c2ccccc12 | -40 | 61* | 104
COC(=O)Cn1cc(C(=O)OC)c2ccccc21 | 12 | -4 | 102
N#C/C(=C\c1ccc(O)c(O)c1)C(N)=S | -6 | 71* | 104
CC(C)=NNc1nc(Cl)c(C#N)c(Cl)c1Cl | -3 | 61* | 101
COC(=O)/C(C#N)=C/N(C)C | 6 | 8 | 100
CC1CC(CC(C)C(=O)NC(=S)Nc2nncs2)C(=O)O1 (centres undefined) | -13 | -10 | 103
Cc1ccc(-c2cc(-c3ccccc3)c(C#N)c(SCC(O)CS(=O)(=O)Cc3ccccc3)n2)cc1 (centres undefined) | nt | nt | 94
O=C(O)Cc1ccc(NCc2ccc(Br)cc2)cc1 | 4 | 66* | 102
O=C(O)C1CC(c2ccc(F)cc2)=NO1 (centres undefined) | 15 | nt | 84*
CC(C)CNC(=O)CSc1nnc(-c2ccc(Cl)cc2)n1N | -12 | -34 | 102
COc1ccccc1CN1CCN(C(CC(C)C)c2nnnn2Cc2ccc(F)cc2)CC1 (centres undefined) | 33* | -2 | 101
Nc1ccccc1OC1CCCC1 | -16 | -2 | 98
CC1Oc2ccc(N)cc2N(C)C1=O (centres undefined) | -54 | 7 | 101
Cc1cccc(C2CC(=O)NC3=C2C(=O)CC(c2cccs2)C3)c1 (centres undefined) | 1 | 4 | 98
COC(=O)c1ccc(COC(=O)c2ccc(OCc3c(C)noc3C)cc2)cc1 | -5 | 0 | 107
COc1ccc(CC(=O)Nc2sc3c(c2C(=O)Nc2cccc(Cl)c2)CCCCC3)cc1 | nt | nt | 107
O=C(Cn1nnc(-c2cccc(C(F)(F)F)c2)n1)NC1CC1 | -10 | 0 | 94
Cc1ccc2oc(=O)c(C(=O)O)cc2c1 | -8 | 11 | 102
COc1ccc(C(=O)NCCc2ccc(O)cc2)c(OC)n1 | -1 | 1 | 102
COC(=O)c1cc2nc(-c3ccc(F)cc3)cc(C(F)(F)F)n2n1 | -15 | nt | 87*
SMILES | MenB inh | Mtb MbtI inh | PV pol inh
O=C(CSc1cccc[n+]1[O-])c1cccs1 | nt | 98* | 100
CC(C)(C)C1(O)C=C(O)C(=O)N1c1cccnc1 (centres undefined) | 53* | nt | 103
Cc1n[nH]c(C)c1SCC(=O)O | -13 | 10 | 105
OC(c1ccc(Cl)cc1)C(O)c1nc2ccccc2[nH]1 (centres undefined) | 0 | -6 | 100
Cc1cccc(NC(=O)c2cccnc2)c1C | -15 | nt | 110
O=C(CC1OCCN(Cc2ccccc2)C1=O)Nc1ccc(Br)cc1Br (centres undefined) | -22 | -1 | 104
COc1ccc(CC(=O)N2CCCCCC2)cc1OC | -21 | nt | 110
O=C(NC1(O)C(=O)c2ccccc2C1=O)c1ccccc1 | 2 | -3 | 67*
CN1C(=O)Cc2cc(S(=O)(=O)CCC(=O)Nc3cccc(C(F)(F)F)c3)ccc21 | nt | nt | 108
COc1cc(C(=O)Sc2ccc(Cl)cc2)cc(OC)c1OC | -28 | nt | 84*
CSC1=NCCN1C(=O)c1cccc(C)c1 | -16 | 1 | 102
O=c1c2oc3ccccc3c2n(Cc2ccc(F)cc2)c(=O)n1Cc1ccc2c(c1)OCO2 | -26 | 13 | 101
O=C(Nc1ccc(Cl)c(Cl)c1)NC1CCCCC1 | -13 | nt | 107
Cc1ccc(CN2CCN(CC(=O)NCc3ccc4c(c3)OCO4)C2=O)cc1 | -8 | -4 | 105
O=c1[nH][nH]c(=S)n1C1CC1 | 38*! | 71* | 99
CC(C)c1ccc2occ(CC(=O)Nc3ccc(S(N)(=O)=O)cc3)c2c1 | -32 | -5 | 104
COc1ccc(Cc2nnc(-c3ccc(C)cc3)o2)cc1OC | -20 | -4 | 103
NNC(=O)Cc1ccccc1 | -11 | -5 | 103
CCc1ccc(CN2CCC(O)CC2)cc1 | 36* | -11 | 99
CN(C(=O)COCc1cc(-c2ccco2)on1)c1ccccc1 | 0 | -8 | 102
O=C1c2ccccc2C(=O)N1CCSc1nnc(Cc2cccs2)n1C1CCCCC1 | -13 | 16 | 102
O=C(Nc1nnc(C(F)(F)F)s1)c1ccccc1 | -34 | 92* | 100
NNC(=O)c1cc(=S)nc[nH]1 | -35 | 99* | 97
O=C(Cc1ccccc1)Nc1sc2c(c1C(=O)Nc1ccccc1Cl)CCCC2 | nt | nt | 85*
CCN1CCCC1CNCc1ccccn1 (centres undefined) | -79 | 2 | 102
SMILES | MenB inh | Mtb MbtI inh | PV pol inh
O=C(O)Cn1cc(C(F)(F)F)ccc1=O | -23 | -19 | 105
CCCCCOc1ccc(C(=O)CCN2CCOCC2)cc1 | -7 | 92* | 103
Cc1cc(C)c2c(c1)OCN(Cc1ccc(Cl)cc1)C2 | 4 | 3 | 103
Cc1oc(-c2ccccc2)nc1CSc1nncn2c1cc1sccc12 | -5 | 7 | 102
COc1ccc(CCC(=O)CCc2ccc(OC)cc2)cc1 | 0 | -2 | 102
CCOc1ccccc1NC(=S)NNc1nc2ccccc2o1 | -59 | 51 | 99
CC1CCN(C(=S)c2ccc(O)cc2)CC1 | -12 | 99* | 100
N=c1occ(C(=O)c2cc(Cl)ccc2O)cc1C(=O)NC1CC1 | -29 | -8 | 100
C/C(=N\NC(N)=S)c1ccc(O)cc1 | -24 | 32 | 104
CCOC(=O)c1s/c(=N/N=C(C)C)n(C)c1C | -15 | 56* | 102
CCN(CC)S(=O)(=O)c1ccc(CNC(=O)c2ccc[nH]2)cc1 | -8 | -1 | 107
COc1ccccc1NC(=O)c1ccc2c(c1)C(=O)N(Cc1ccncc1)C2=O | 0 | -24 | 102
CC(=O)N1CCN(c2ccc(N)cc2)CC1 | 30* | nt | 103
CCn1cc2c(n1)-c1c(oc(C(=O)Nc3ccc(Cl)cc3)c1C)CC2 | 10 | 10 | 88*
CCCCNC(=O)C1CCN(Cc2ccccc2OCC)CC1 | -3 | -1 | 102
CCC(=O)Nc1nc2ccccc2s1 | nt | 8 | nt
c1ccc(-c2csc(NC3CCCCC3)n2)cc1 | -50 | 79 | 84*
Cc1[nH]c2ccc(C(=O)NCC3CCCO3)cc2c1C (centres undefined) | -2 | -44 | 107

Source: PubChem BioAssay
